Bioassay records deposited in PubChem BioAssay by National Center for Advancing Translational Sciences (NCATS).
In the library only some 7.5% were active in any assay of this set; here they are far more common.
Luc counter = Counterscreen for Luciferase (Kinase-Glo TM) Inhibition. Luciferin 4-monooxygenase (Photuris pensylvanica), Q27757. Kinase-Glo luciferase, ATP luminescence, 8 min. Potency, µM (titrated, usually from 38.3 µM), actives largely listed as inhibitors. hit rate 0.28% among 200,000. AID 1379, 2008; further: nearly all actives have a fitted effect of over 60% in size
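Luminescence was the read-out, taken after 8-minute incubation at ambient temperature. Luciferase turned over luciferin with 10 uM ATP in imidazole pH 7.2 buffer containing KCl, MgCl2, Tween 20 and BSA.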
NPC1 prom act = qHTS Assay for NPC1 Promoter Activators | Huh7 NPC1 promoter luciferase reporter, 24 h | Potency, µM (top dose mostly 9.22 µM), actives largely listed as activators | hit rate 2.4% among 320,000 | AID 485313, 2010; further: nearly all actives have a fitted effect of over 60% in size
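Compounds in DMSO were transferred onto Huh7 NPC1-luciferase reporter cells pre-incubated 2 h; after 24 h at 37 °C, Amplite reagent was dispensed and luminescence recorded 10 min later.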
Rab9 prom act = qHTS Assay for Rab9 Promoter Activators. Huh7 Rab9 promoter-luciferase reporter, luminescence, 24 h. AID 485297, 2010. hit rate 2.8% among 320,000. Potency, µM (series often up to 9.22 µM), actives largely listed as activators; further: nearly all actives have a fitted effect of over 60% in size
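Rab9 promoter-driven luciferase in stably transfected Huh7 cells; 1500 cells/well rested 2 h, exposed to compound in DMSO for 24 h at 37 °C, 5% CO2. Luminescence read 10 min after adding luciferase reagent at ambient temperature.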
FLuc counter = qHTS profiling assay for firefly luciferase inhibitor/activator using purifed enzyme and Km concentrations of substrates (counterscreen for miR-21 project) | Potency, µM (top dose mostly 57.5 µM), usual class: inhibitors | purified FLuc, Km substrates, luminescence inhibition | AID 588342, 2011 | Luciferin 4-monooxygenase (Photinus pyralis), P08659 | hit rate 6.9% among 360,000; further: nearly all actives have a fitted effect of over 55% in size
Target sequence (P08659 whole entry, looked up): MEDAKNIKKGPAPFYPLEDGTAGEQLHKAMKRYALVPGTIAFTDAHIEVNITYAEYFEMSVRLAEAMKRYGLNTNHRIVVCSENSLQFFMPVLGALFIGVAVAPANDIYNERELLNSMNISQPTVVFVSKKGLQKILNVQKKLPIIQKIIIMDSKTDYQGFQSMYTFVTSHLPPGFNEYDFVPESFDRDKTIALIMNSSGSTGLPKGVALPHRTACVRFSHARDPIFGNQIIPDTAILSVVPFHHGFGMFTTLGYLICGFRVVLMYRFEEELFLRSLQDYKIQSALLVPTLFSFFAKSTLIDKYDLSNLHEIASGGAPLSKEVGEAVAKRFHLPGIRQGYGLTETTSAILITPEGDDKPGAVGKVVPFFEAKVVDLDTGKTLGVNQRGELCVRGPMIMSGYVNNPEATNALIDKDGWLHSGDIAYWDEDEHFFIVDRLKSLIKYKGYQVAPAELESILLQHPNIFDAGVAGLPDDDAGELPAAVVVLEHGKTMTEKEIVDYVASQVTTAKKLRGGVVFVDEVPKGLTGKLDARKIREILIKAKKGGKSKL
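Purified P. pyralis luciferase, 10 nM final, with Km-level 10 uM D-luciferin and 10 uM ATP in 50 mM Tris acetate pH 7.5, 10 mM Mg acetate, 0.01% Tween-20, 0.05% BSA; 6-point qHTS titration about 60 µM downward; luminescence read.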
SMN2 splice up = qHTS Assay for Enhancers of SMN2 Splice Variant Expression | hit rate 2.8% among 210,000 | Potency, µM (top dose mostly 46.1 µM), most hits filed as activators | HEK293 SMN2-luciferase splicing reporter, luminescence, 30-36 h; further: nearly all actives have a fitted effect of over 55% in size
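HEK293 cells carry an SMN2 […]–luciferase reporter in which exon 7 inclusion puts luciferase in frame. Cells were plated 10-12 h before compound addition, then incubated 30-36 h at 37C. ONE-Glo luminescence was read; sodium butyrate at 4.5 mM final served as control.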
ELG1 genotox = qHTS screen for small molecules that induce genotoxicity in human embryonic kidney (HEK293T) cells expressing luciferase-tagged ELG1; Potency, µM (doses to about 46 µM), most hits filed as activators; HEK293T ELG1-luciferase reporter, luminescence, 16 h; hit rate 1.3% among 330,000; further: nearly all actives have a fitted effect of over 60% in size
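ELG1-luciferase HEK293T cells, 2,000/well; compound pinned in; 16 hr, 37 °C, 5% CO2; ONE-Glo, 30 min RT; luminescence on CCD imager.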
Hits are given with their value; n = inactive; u = inconclusive; x = not tested or not shown; [ ] = remark or other dose. The call rests on the fitted dose curve; in most records, active means well fitted curve in the direction sought with a large enough effect; inconclusive means small, poorly fitted or top-dose-only effect, or another doubt; inactive means no such curve, though single readings can be large; an effect the other way counts as inactive or inconclusive.

SMILES	Luc counter	NPC1 prom act	Rab9 prom act	FLuc counter	SMN2 splice up	ELG1 genotox
O=C(N/N=C/C(Cl)=C\c1ccccc1)c1cnccn1	n	n	n	11µM	n	u
CCN1CCc2c(sc(-n3cccc3)c2C(C)NC(=O)Nc2ccccc2C)C1 (stereo not drawn)	x	x	x	n	x	x
O=C(Nc1ccc(Cl)cc1Cl)C1=Cc2ccccc2OC1	n	1.4µM	1µM	1.9µM	u	2.1µM
Cc1nc(CSc2ccc(Cl)cc2)cc(NCc2ccccc2)n1	n	n	n	n	n	n
Cc1ccc(OCc2nc(-c3ccccc3)no2)c(C)c1	n	2.24µM	2.24µM	3.01µM	10µM	3.16µM
CCOCCCN1C(=O)CN(C2CCCCCC2)C(=O)C1c1ccc(OC(C)C)c(OC)c1 (stereo not drawn)	x	x	x	n	x	x
O=C(O)CN1C(=O)/C(=C\c2cc(Br)ccc2OCc2ccc(Cl)cc2)SC1=S	x	n	n	n	x	n
CCc1ccn2cc(-c3cc(-c4ccccc4)no3)nc2c1	x	n	n	0.0675µM	x	u
CCOc1ccc(C(=O)N/N=C/c2cccc3cccnc23)cc1	n	n	n	6.7µM	n	n
c1ccc(Nc2ccc(-n3ccnc3)nn2)cc1	n	n	n	u	n	n
Cc1ccc2nc(N(Cc3cccnc3)C(=O)C3COc4ccccc4O3)sc2c1 (stereo not drawn)	x	x	x	n	x	x
O=C(NC(=S)Nc1nc2c(s1)CCCC2)c1ccccc1	n	3.98µM	u	3.38µM	2µM	5.17µM
CCOc1ccc(/C=C/c2nc(C#N)c(NCCCOC)o2)cc1	x	n	n	u	x	n
O=C(Nc1ccccc1Cl)OC1CCCCC1	x	n	n	24µM	x	n
CC(=O)Nc1nc2ccc(S(=O)(=O)N3CCCCC3)cc2s1	x	n	n	n	x	n
NC(=O)C1CCN(c2nc(-c3ccccc3Cl)cs2)CC1	x	x	x	n	x	x
Fc1ccc2nc3[nH]c4ccccc4c3nc2c1	n	3.16µM	3.16µM	1.9µM	15.8µM	u
Brc1ccc(C2Nc3cccc4cccc(c34)N2)s1	n	n	u	u	n[1.84 µM]	n
O=C(COCC(=O)N/N=C/c1ccccc1F)N/N=C/c1ccccc1F	n	n	n	u	n	n
O=C(O)c1cc(N/N=C/c2cccnc2)ccc1Cl	x	n	n	19µM	x	n
Cc1nc(C)c(-c2csc(Nc3cccnc3)n2)s1	n	n	n	12µM	u	u
c1ccc(-c2cn3nc4c(nc3n2)CCCC4)cc1	14µM	0.11µM	0.13µM	0.3µM	0.5µM	0.13µM
CC1CCc2c(sc3ncnc(NS(=O)(=O)c4cccs4)c23)C1 (stereo not drawn)	n	n	n	15µM	n	n
CCOc1ccc(S(=O)(=O)N2CCN(c3cccc(C(F)(F)F)c3)CC2)cc1OCC	x	x	x	n	n	x
CN1CCC(N2CCN(c3cccc(C(F)(F)F)c3)CC2)CC1	n	n	n	n	n	n
SMILES	Luc counter	NPC1 prom act	Rab9 prom act	FLuc counter	SMN2 splice up	ELG1 genotox
Cc1ccc(NC(=O)CN2C(=O)NC(C)(c3ccc4c(c3)OCO4)C2=O)cc1 (stereo not drawn)	x	x	x	x	x	n
OCC1CCCN(C(=S)Nc2ccc(Nc3ccccc3)cc2)C1 (stereo not drawn)	n	u	2µM	9.53µM	u	u
CC(C)C[C@@H](CC(=O)N[C@H](CC(=O)N[C@@H]1CCCC[C@H]1C(=O)N[C@H](CC(=O)N[C@@H](CCC(=O)O)CC(=O)O)Cc1c[nH]c2ccccc12)C(C)C)NC(=O)[C@@H]1CCCC[C@H]1N	n	x	x	x	n	x
Cc1cccc(C(=O)OCC(=O)Nc2ccc3c(c2)OCCO3)c1	x	n	n	19µM	x	n
CC(C)CC(=O)N1CCN(c2ccc(NC(=O)c3ccco3)cc2)CC1	x	n	3.16µM	n	x	n
CCC(/C=C1\Sc2ccc(OC)cc2N1CC)=C\c1sc2ccc(OC)cc2[n+]1CCCS(=O)(=O)[O-]	10µM	n	n	u	x	n
O=C(CCS(=O)(=O)c1ccccc1)Nc1ccc(-c2nc3ccccc3s2)c(O)c1	n	u	1.3µM	n	2.5µM	n
Cc1cc(Cl)c2oc(C(=O)N3CCN(C(=O)c4ccco4)CC3)c(C)c2c1	x	u	u	11µM	x	u
